Source: PubChem BioAssay
KLF5 inhibitor – kruppel-like factor 5 inhibition | 290,000 compounds, 0.23% hits | DLD-1 KLF5 promoter-luciferase reporter, luminescence | AID 1700 | inhibition, % at 5 µM;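 active = inhibition above a per-plate limit of that plate's mean compound inhibition plus 3 SD, cut at about 60% in these data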;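 note: higher means less KLF5 promoter-driven luciferase light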
BaF3 tox – counter-screen for JAK2V617F inhibitors: parental Ba/F3 viability inhibitors | inhibition, % at 5.6 µM | CellTiter-Glo ATP luminescence | 220,000 compounds, 1.1% hits | AID 1486;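 active = inhibition above a per-campaign cutoff, the mean inhibition of all tested compounds plus 3 SD, cut at about 27% in these data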
GPR7 antag – antagonists of human GPR7 (neuropeptides B/W receptor 1); P48145; GPR7-expressing cells, fluorescence antagonist assay; inhibition, % at 4.4 µM; 290,000 compounds, 1.1% hits; in the data active = inhibition above about 16%, passing the limit was not always enough;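 note: cells stimulated with the agonist NPW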
Target sequence (P48145 whole entry, looked up): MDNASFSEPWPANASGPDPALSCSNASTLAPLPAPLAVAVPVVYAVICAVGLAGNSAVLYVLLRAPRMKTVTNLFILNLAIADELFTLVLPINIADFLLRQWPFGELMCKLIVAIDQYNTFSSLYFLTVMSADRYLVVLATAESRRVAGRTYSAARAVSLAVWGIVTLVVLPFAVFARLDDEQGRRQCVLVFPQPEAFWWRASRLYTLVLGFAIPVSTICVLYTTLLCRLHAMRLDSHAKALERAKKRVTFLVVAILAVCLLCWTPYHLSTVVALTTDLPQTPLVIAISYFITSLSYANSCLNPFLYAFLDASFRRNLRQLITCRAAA
Ba/F3 V617F tox – reduce viability of Ba/F3 cells dependent on JAK2V617F. inhibition, % at 5.6 µM. Ba/F3 EpoR-JAK2V617F viability, ATP luminescence. 220,000 compounds, 1.1% hits;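 active = inhibition above the campaign mean plus 3 SD over all tested compounds, cut at about 24% in these data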;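 note: cytokine-independent growth of Ba/F3 cells driven by EpoR plus mutant JAK2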
FID counter – counter-screen for HCV NS3 helicase inhibitors: DNA intercalator displacement; 290,000 compounds, 0.17% hits; DNA fluorescent intercalator displacement, fluorescence; AID 1845; inhibition, % at 7.9 µM; in the data active = inhibition above about 37%;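 note: higher means more ethidium bromide displaced from hairpin DNA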
IEC-6 cytotox – IEC-6 cytotoxicity, counter-screen for KLF5 inhibitors. luminescence viability. inhibition, % at 5 µM. 290,000 compounds, 0.78% hits. AID 1825
GPR7 antag conf – human GPR7 antagonism, confirmation assay; shares compounds with GPR7 antag; 2,400 compounds, 52% hits; GPR7-expressing cells, calcium fluorescence antagonist mode; inhibition, % at 4.4 µM; in the data active = inhibition above about 24%;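 note: stimulated with the GPR7 agonist NPW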
MCHR1 antag – antagonizes human MCHR1, a GPR7 antagonist counter-screen; shares compounds with GPR7 antag; AID 2148; inhibition, % at 4.4 µM; 2,400 compounds, 62% hits; MCHR1-expressing cells, fluorescence antagonist assay
Numbers stand for hits. A selection: hits, their analogues and other compounds. The true share with any hit is near 2.6%. Cut-off read from the data, not from the text of the source, unless noted: active = inhibition above about 22%; inactive = the rest.

For N#Cc1ccc(NC(=O)CN2CCN(c3ccccn3)CC2)cc1 the results were KLF5 inhibitor inactive, GPR7 antag inactive, FID counter inactive and IEC-6 cytotox inactive.
Screening O=C(NC1CCCCC1)C(=O)c1c(-c2ccccc2)[nH]c2ccccc12 returned KLF5 inhibitor inactive, BaF3 tox inactive, GPR7 antag inactive, Ba/F3 V617F tox inactive, FID counter inactive and IEC-6 cytotox inactive.
`COc1ccc(NC(=O)CSc2n[nH]c(C)c2[N+](=O)[O-])cc1` gave KLF5 inhibitor inactive, BaF3 tox inactive, GPR7 antag 22, Ba/F3 V617F tox inactive, FID counter inactive, IEC-6 cytotox inactive, GPR7 antag conf inactive and MCHR1 antag inactive.
O=C(CCc1ccccc1)N1CCN(c2ccc([N+](=O)[O-])cc2)CC1 was read as KLF5 inhibitor inactive, BaF3 tox inactive, GPR7 antag 26, Ba/F3 V617F tox inactive, FID counter inactive, IEC-6 cytotox inactive, GPR7 antag conf 37 and MCHR1 antag 37.
Screening Cc1oc2c(C)c(O)ccc2c(=O)c1-c1cnn(-c2ccccc2)c1 returned KLF5 inhibitor inactive, BaF3 tox inactive, GPR7 antag 28.5, Ba/F3 V617F tox inactive, FID counter inactive, IEC-6 cytotox inactive, GPR7 antag conf inactive and MCHR1 antag inactive.
`Cc1cccc(OC(=O)Cn2c(C(F)(F)F)nc3ccccc32)c1` gave KLF5 inhibitor inactive, BaF3 tox inactive, GPR7 antag inactive, Ba/F3 V617F tox inactive, FID counter inactive and IEC-6 cytotox inactive.
Screening OCCNCc1ccc(OCc2ccc(Cl)cc2Cl)cc1 returned KLF5 inhibitor inactive, BaF3 tox inactive, GPR7 antag 30.6, Ba/F3 V617F tox inactive, FID counter inactive, IEC-6 cytotox inactive, GPR7 antag conf 40.4 and MCHR1 antag 43.0.
Screening Nc1c(C(=O)c2ccccc2)sc(Nc2ccccc2)c1S(=O)(=O)c1ccccc1 returned KLF5 inhibitor inactive, BaF3 tox inactive, GPR7 antag 22, Ba/F3 V617F tox inactive, FID counter inactive, IEC-6 cytotox inactive, GPR7 antag conf inactive and MCHR1 antag inactive.
For CN(C)S(=O)(=O)c1cccc(NC(=O)COc2ccc(C(=O)c3ccccc3)cc2)c1 the results were KLF5 inhibitor inactive, GPR7 antag 32, FID counter inactive, IEC-6 cytotox inactive, GPR7 antag conf 33 and MCHR1 antag 60.
Screening C[C@@H](C(O)c1ccccc1)N(C)C(=O)CCc1ccccc1 (some centres not stated) returned KLF5 inhibitor inactive, GPR7 antag inactive, FID counter inactive and IEC-6 cytotox inactive.
Screening Cn1nnc2cc(C(=O)Nc3ccccc3F)ccc21 returned KLF5 inhibitor inactive, GPR7 antag inactive, FID counter inactive and IEC-6 cytotox inactive.
Screening CCN(c1cccc(C)c1)S(=O)(=O)c1cccc2nsnc12 returned KLF5 inhibitor inactive, BaF3 tox inactive, GPR7 antag 23.3, Ba/F3 V617F tox inactive, FID counter inactive, IEC-6 cytotox inactive, GPR7 antag conf inactive and MCHR1 antag 39.1.
Screening Cc1nn(-c2ccc(NC(=O)c3ccncc3)cc2)c(C)c1Cl returned KLF5 inhibitor inactive, GPR7 antag 32, FID counter inactive, IEC-6 cytotox inactive, GPR7 antag conf 52 and MCHR1 antag 65.
COc1ccc(CC(=O)N2CCNC2=O)cc1 was read as KLF5 inhibitor inactive, BaF3 tox inactive, GPR7 antag 30, Ba/F3 V617F tox inactive, FID counter inactive, IEC-6 cytotox inactive, GPR7 antag conf inactive and MCHR1 antag inactive.
For O=C(O)CCn1c2ccccc2c2nc3ccccc3nc21 the results were KLF5 inhibitor inactive, GPR7 antag 28, FID counter inactive, IEC-6 cytotox inactive, GPR7 antag conf inactive and MCHR1 antag inactive.
`COc1ccccc1-c1ccc(SCc2cccc(F)c2)nn1` gave KLF5 inhibitor inactive, BaF3 tox inactive, GPR7 antag 29, Ba/F3 V617F tox inactive, FID counter inactive, IEC-6 cytotox inactive, GPR7 antag conf 36 and MCHR1 antag 56.
Screening COc1cccc(CN2CCN(Cc3cccc4c3OCO4)CC2CCO)c1 (configuration not stated) returned KLF5 inhibitor inactive, BaF3 tox inactive, GPR7 antag inactive, Ba/F3 V617F tox inactive, FID counter inactive and IEC-6 cytotox inactive.
For O=C(/C=C/c1ccccc1)N/C(=C/c1ccccc1)C(=O)Nc1cccc(C(=O)O)c1 the results were KLF5 inhibitor inactive, BaF3 tox inactive, GPR7 antag inactive, Ba/F3 V617F tox inactive, FID counter inactive and IEC-6 cytotox inactive.
`C=CCOc1ccc(CN(C)CC(O)COc2cccc3ccccc23)cc1` (configuration not stated) gave KLF5 inhibitor inactive, GPR7 antag 33, FID counter inactive, IEC-6 cytotox inactive, GPR7 antag conf 47 and MCHR1 antag 39.
Screening Cc1cccc(S(=O)Cc2ccc(C(=O)N3CCOCC3)o2)c1 (configuration not stated) returned KLF5 inhibitor inactive, GPR7 antag inactive, FID counter inactive and IEC-6 cytotox inactive.
Cc1ccnc(NC(=O)c2ccc([N+](=O)[O-])o2)c1 was read as KLF5 inhibitor inactive, BaF3 tox inactive, GPR7 antag inactive, Ba/F3 V617F tox inactive, FID counter inactive and IEC-6 cytotox inactive.
`COc1ccc(/C=N\NC(=O)c2ccc(Cn3cc(Br)c([N+](=O)[O-])n3)o2)c(OC)c1C` gave KLF5 inhibitor inactive, BaF3 tox inactive, GPR7 antag inactive, Ba/F3 V617F tox inactive, FID counter inactive and IEC-6 cytotox inactive.
CCN(CC)CC(O)Cn1c(-c2cccc(Cl)c2)nc2cc(C)c(C)cc21 (configuration not stated) was read as KLF5 inhibitor inactive, BaF3 tox inactive, GPR7 antag inactive, Ba/F3 V617F tox inactive, FID counter inactive and IEC-6 cytotox inactive.
Screening COc1ccc(OCc2cc(C(=O)N(C)C3CCOC3)no2)c(Cl)c1 (configuration not stated) returned KLF5 inhibitor inactive, GPR7 antag inactive, FID counter inactive and IEC-6 cytotox inactive.
CS(=O)(=O)c1ccc(C(=O)OCc2nnc(-c3ccc(Cl)cc3)o2)cc1[N+](=O)[O-] was read as KLF5 inhibitor inactive, BaF3 tox inactive, GPR7 antag 35, Ba/F3 V617F tox inactive, FID counter inactive, IEC-6 cytotox inactive, GPR7 antag conf 88 and MCHR1 antag 78.
`CCOc1cc(CNCCO)cc(Br)c1OCc1ccc(Cl)cc1` gave KLF5 inhibitor inactive, BaF3 tox inactive, GPR7 antag 54, Ba/F3 V617F tox inactive, FID counter 38, IEC-6 cytotox inactive, GPR7 antag conf 70 and MCHR1 antag 78.
